AmpC det inh – blocks E. coli AmpC beta-lactamase in presence of detergent. 71,000 compounds, 0.09% hits. P00811. purified AmpC, nitrocefin hydrolysis with detergent. Potency, µM (series often up to 28.7 µM). AID 584; active = well fitted curve in the direction sought with a large enough effect; inconclusive = small, poorly fitted or top-dose-only effect
Target sequence (P00811 whole entry, looked up): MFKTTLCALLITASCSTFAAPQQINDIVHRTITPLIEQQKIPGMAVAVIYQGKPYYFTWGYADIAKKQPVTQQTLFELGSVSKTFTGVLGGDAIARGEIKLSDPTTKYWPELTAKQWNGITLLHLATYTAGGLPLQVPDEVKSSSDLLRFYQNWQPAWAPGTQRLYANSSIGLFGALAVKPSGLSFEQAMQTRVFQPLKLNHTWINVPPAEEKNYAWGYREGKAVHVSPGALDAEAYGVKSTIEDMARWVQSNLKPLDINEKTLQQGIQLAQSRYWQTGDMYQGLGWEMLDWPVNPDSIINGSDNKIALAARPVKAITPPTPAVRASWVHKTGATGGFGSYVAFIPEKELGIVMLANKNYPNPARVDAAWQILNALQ
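E. coli AmpC (5.3 nM) in 20 mM phosphate pH 7.0 with 0.01% Triton X-100, preincubated 15 min RT with compound; nitrocefin (2 uL of 800 uM stock) hydrolysis followed by 480 nm absorbance every 20 s over 4 min.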
AmpC inh no det – inhibitors of E. coli AmpC beta-lactamase without detergent | P00811 | AmpC nitrocefin hydrolysis, absorbance 480 nm, no detergent | Potency, µM (series often up to 28.7 µM) | 71,000 compounds, 1.8% hits | AID 585
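AmpC in 20 mM phosphate buffer pH 7.0 was preincubated 15 min at room temperature with compounds. Nitrocefin (800 uM stock) was then added and hydrolysis followed at 480 nm every 20 s for 4 min.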
LT uptake inh – blocks cellular internalization of anthrax lethal toxin; Cells, anthrax lethal toxin internalization, FRET ratio (460/530); Potency, µM (doses to about 40 µM), usual class: inhibitors; AID 912; 70,000 compounds, 0.67% hits; note: nearly all actives have a fitted effect of over 50% in size
SmPrx2 inh – inhibitors of Schistosoma mansoni peroxiredoxin 2. S. mansoni Prx2 activity coupled to TGR/GSH (TGR is thioredoxin glutathione reductase), NADPH fluorescence loss, qHTS. Potency, µM. 65,000 compounds, 0.07% hits. AID 448
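Coupled assay in which S. mansoni TGR passes NADPH reducing equivalents via glutathione to Prx2, which reduces H2O2. Compounds were preincubated 15 min at room temperature with 25 nM TGR/50 nM Prx2 mix. Kinetic NADPH fluorescence loss (ex 365/em 450 nm) was monitored.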
Hits are given with their value; ! = not active in a repeat; [ ] = another dose, or the depositor's remark. In the library only some 2.4% were active in any assay of this set; here they are far more common. Unless noted, calls come from the whole dose curve.

Screening Cc1nc(NC2CCCCC2)c2nc(-c3ccccc3)n(CCCN(C)C)c2n1 returned AmpC det inh inactive, AmpC inh no det inactive and LT uptake inh inactive.
`CO[C@]1(NC(=O)CSCC#N)C(=O)N2C(C(=O)O)=C(CSc3nnnn3C)CS[C@H]21` gave AmpC det inh inconclusive, AmpC inh no det 7.9µM![single pt active], LT uptake inh inconclusive and SmPrx2 inh inactive.
`Oc1c(CN2CCc3ccccc3C2)cc(Cl)c2cccnc12` gave AmpC det inh inactive, AmpC inh no det 2.5µM[single pt active], LT uptake inh inconclusive and SmPrx2 inh inactive.
For CC(C)(C)c1cc(C(=O)/C=C/c2ccc(C(=O)O)cc2)cc(C(C)(C)C)c1 the results were LT uptake inh 13µM.
N#Cc1ccccc1Cn1c(=O)n(Cc2ccc(C(=O)NCc3ccco3)cc2)c(=O)c2sccc21 was read as AmpC det inh inactive, AmpC inh no det 3.98µM[single pt active] and LT uptake inh inactive.
`COc1ccc(NC(=O)NCCCN2CCCCC2C)cc1` (stereo unspecified) gave AmpC det inh inactive, AmpC inh no det inactive, LT uptake inh inactive and SmPrx2 inh inactive.
For O=C(Nc1ccccc1)C1=C(O)CC(c2ccco2)CC1=Nc1ccccc1 (stereo unspecified) the results were AmpC det inh inactive, AmpC inh no det 7.9µM, LT uptake inh inactive and SmPrx2 inh inactive.
For Cc1n[nH]c(C)c1S(=O)(=O)N(CC(=O)Nc1ccc2c(c1)OCCO2)c1ccc(C(C)C)cc1 the results were AmpC det inh inactive, AmpC inh no det inactive, LT uptake inh 16µM and SmPrx2 inh inactive.
For CCOc1ccccc1O[C@@H](c1ccccc1)[C@@H]1CNCCO1 the results were AmpC det inh inactive, AmpC inh no det inactive, LT uptake inh inactive and SmPrx2 inh inactive.
For CCCN1C(=O)c2cc(C(=O)NCc3ccc(OC)cc3)ccc2C1O (stereo unspecified) the results were AmpC det inh inactive, AmpC inh no det 3.2µM[single pt active], LT uptake inh inactive and SmPrx2 inh inactive.
Cc1ccc(S(=O)(=O)C2(C(=O)Nc3ccc4c(c3)OCO4)CC2)cc1 was read as AmpC det inh inactive, AmpC inh no det 4µM[single pt active], LT uptake inh inactive and SmPrx2 inh inactive.
CC(=O)O[C@H]1C2=C(C(=O)[C@H]3O[C@@H]31)[C@@H]1[C@@H]3[C@@H](C)OC=C4[C@H](O)[C@H]5O[C@@H]5C(=O)[C@]43C2O[C@H]1C was read as LT uptake inh inactive[8 µM].
For CCN(CCCNC(=O)C1CCCN(S(=O)(=O)c2cnc[nH]2)C1)c1ccccc1 (stereo unspecified) the results were AmpC det inh inactive, AmpC inh no det 4µM[single pt active], LT uptake inh inactive and SmPrx2 inh inactive.
Screening Cc1oc(-c2cccs2)nc1CS(=O)CC(=O)NCCc1ccccc1 (stereo unspecified) returned AmpC det inh inactive, AmpC inh no det inactive, LT uptake inh inactive and SmPrx2 inh inactive.
Screening Cn1cc(Cl)c(C(=O)N(Cc2ccccc2)c2ccccn2)n1 returned AmpC det inh inactive, AmpC inh no det 4µM[single pt active], LT uptake inh inactive and SmPrx2 inh inactive.
CCOC(=O)C(C)Sc1nnc(Cc2cc(=O)[nH]c(=O)[nH]2)n1-c1cccc(OC)c1 (stereo unspecified) was read as AmpC det inh inactive, AmpC inh no det 3.98µM[single pt active], LT uptake inh inactive and SmPrx2 inh inactive.
Screening CN1CCN(c2ncc3nc(-c4cccs4)c(=O)n(-c4ccccc4)c3n2)CC1 returned AmpC det inh inactive, AmpC inh no det inactive, LT uptake inh inconclusive and SmPrx2 inh inactive.
Cc1ccccc1NC(=O)NCCN1C(=O)C2C3C=CC(C3)C2C1=O (stereo unspecified) was read as AmpC det inh inactive, AmpC inh no det 2µM[single pt active], LT uptake inh inactive and SmPrx2 inh inactive.
COc1cccc(Nc2cc(C)nc3ccccc23)c1 was read as AmpC det inh inactive, AmpC inh no det inactive, LT uptake inh inactive and SmPrx2 inh inactive.
O=C(Cn1c(=O)n(Cc2ccco2)c(=O)c2ccccc21)Nc1cccc(Cl)c1 was read as AmpC det inh inactive, AmpC inh no det 2.5µM[single pt active], LT uptake inh 2.5µM and SmPrx2 inh inactive.
Screening Nc1ccccc1O.O.O=C(O)[C@H]1[O][Sb][O][C@H]1C(=O)O returned AmpC det inh inactive[5.75 µM], AmpC inh no det inactive[5.75 µM], LT uptake inh inconclusive and SmPrx2 inh 0.22.
For O=C(COc1ccccc1F)c1ccc(O)cc1O the results were AmpC det inh inactive, AmpC inh no det inactive and LT uptake inh inactive.
Screening Cc1ccc(CNC(=O)C2(CC(C)C)C=CCN2C(=O)c2ccccc2)o1 (stereo unspecified) returned AmpC det inh inactive, AmpC inh no det inactive and LT uptake inh inactive.

Bioassay records from PubChem BioAssay.
